Bioassay records (PubChem BioAssay)
GalR3 antagonist = human GalR3 antagonism | HEK293 GalR3-CNG cAMP membrane potential fluorescence; galR3 body fused to GalR1 C-terminus | hit rate 0.44% among 360,000 | inhibition, % at 3 µM | AID 651719 | O60755;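 active = inhibition above the screen-wide average plus 3 SD, cut at about 13% in these data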;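 also: forskolin and galanin both at EC90 stimulate the cells; cAMP rise reported by CNG channel membrane potential dye signal; 0% = forskolin plus galanin with DMSO and 100% = forskolin alone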
Target sequence (O60755 1-299 limits assumed): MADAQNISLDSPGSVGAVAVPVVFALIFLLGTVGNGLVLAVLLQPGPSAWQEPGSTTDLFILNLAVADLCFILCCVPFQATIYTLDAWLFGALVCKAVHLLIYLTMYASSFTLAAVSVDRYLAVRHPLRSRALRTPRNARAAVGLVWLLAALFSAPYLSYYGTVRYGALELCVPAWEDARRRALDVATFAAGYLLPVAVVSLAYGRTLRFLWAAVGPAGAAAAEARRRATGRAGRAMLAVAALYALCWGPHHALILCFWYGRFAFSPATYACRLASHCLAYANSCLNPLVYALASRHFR
Gli-Sufu antag = antagonists of Gli-Sufu signaling. Sufu-KO-LIGHT fibroblasts, Gli luciferase reporter luminescence. inhibition, % at 5 µM. hit rate 0.74% among 340,000. AID 588413;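 active = inhibition above about 55%, limit read from the data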;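 also: 0% = DMSO-treated cells and 100% = wells with medium but no cells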
NR2F2 inh = blocks human COUP-TFII nuclear receptor; hit rate 0.7% among 370,000; inhibition, % at 8.6 µM; AID 686940; HEK293T NGFI-A luciferase reporter, luminescence; P24468;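 active = inhibition above a per-plate cutoff, mean inhibition of test wells between control levels plus 3 SD, cut at about 38% in these data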;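 also: cells cotransfected with COUP-TFII expression vector driving the NGFI-A reporter; 0% = median of COUP-TF2 test wells and 100% = reporter-only cells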
aDG glyco act = alpha-DG glycosylation activation | hit rate 0.22% among 360,000 | Pro5-aDG cells, alpha-DG glycosylation AlphaScreen (IIH6); 0% Pro5, 100% B10-LARGE cell signal | AID 624168 | activation, % at 10 µM;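 active = activation of at least 8% versus controls, or a plate z-score of at least 8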;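 also: Pro5 are CHO cells carrying HIG-tagged alpha-DG that lacks glycosylation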
Env fusion inh = blocks HIV Env-driven cell-cell fusion. AID 651610. hit rate 1.1% among 360,000. HeLa-JRFL Env/CEM21 cell fusion, luciferase. inhibition, % at 12.3 µM;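 active = mean replicate inhibition score of at least 50 and every replicate individually at or above 50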;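 also: 0% = plate neutral controls and 100% = maraviroc near 300 nM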
GalR3 antag conf = GalR3 (human) antagonism, confirmation. inhibition, % at 3 µM. HEK293 GalR3 CNG cAMP biosensor, membrane potential fluorescence; galR3 fused to GalR1 carboxy tail; challenged with forskolin and galanin at EC90. hit rate 59% among 1,600. shares compounds with GalR3 antagonist;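 active = inhibition above the primary screen's cutoff, the mean inhibition of all screened compounds plus 3 SD, cut at about 13% in these data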;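 also: 0% = forskolin plus galanin and 100% = forskolin alone with DMSO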
CNG parental = counter-screen for GalR3 antagonists: nonspecific agonists in parental HEK-CNG cells | HEK293-CNG parental cells, cAMP membrane potential fluorescence; normalised: DMSO wells 0%, forskolin wells 100% | shares compounds with GalR3 antagonist | hit rate 10% among 1,600 | activation, % at 3 µM; in the data active = activation above about 1.3%
Active calls of the source: *; . = no result given; [ ] = remark or other dose. Shown are actives, neighbours in structure and some others; about 2.1% of the full set was active somewhere.

SMILES	GalR3 antagonist	Gli-Sufu antag	NR2F2 inh	aDG glyco act	Env fusion inh	GalR3 antag conf	CNG parental
CO[C@@H]1CN(C)C(=O)c2cc(NS(=O)(=O)c3ccccc3Cl)ccc2OC[C@H](C)NC[C@H]1C	.	.	.	.	11[16.7 µM]	.	.
CN1C(=O)c2cc(NC(=O)c3cc(F)cc(F)c3)ccc2OC[C@H]2O[C@@H](CC(=O)O)CC[C@@H]21	.	.	.	.	-12[16.7 µM]	.	.
CN(C)CCOC(=O)NC12CC3CC(CC(C3)C1)C2	-6	6	13	0	14	.	.
O=C(N[C@H]1CC[C@H](CC(=O)N2CCc3ccccc3C2)O[C@H]1CO)C1CCC1	.	.	.	.	-7[16.7 µM]	.	.
Cc1ccccc1N=Nc1ccc(O)c2ncccc12	-5	18	-13	-1	32	.	.
COc1ccc(/C=C2\SC(=O)N(CCNC(=O)C3=COCCO3)C2=O)cc1	31*	-32	-14	0	-68	21*	0
CC(C)CN(C(=O)CN1CCN(S(=O)(=O)c2ccc3ccccc3c2)CC1)c1c(N)n(CC(C)C)c(=O)[nH]c1=O	18*	-1	13	0	.	-4	0
COc1cccc(NC(=O)COc2ccc3c(c2)CCC3)c1	-7	-1	-11	0	-15	.	.
Cc1nc(S(=O)(=O)Cc2ccccc2Cl)nc2c1CCC2	27*	4	-2	2	3	3	0
C[C@@H]1CN([C@@H](C)CO)C(=O)c2cc(-c3ccncc3)cnc2O[C@H]1CN(C)C(=O)c1ccncc1	.	.	.	.	-18[16.7 µM]	.	.
O=C1NCC(COc2cccc3ccccc23)O1 (configuration not stated)	19*	0	-5	0	-7	7	0
CO[C@H]1CN(C)C(=O)c2cc(NS(=O)(=O)c3cn(C)cn3)ccc2OC[C@@H](C)N(CC2CC2)C[C@@H]1C	.	.	.	.	19[16.7 µM]	.	.
Fc1ccc(/C=N/NC(=S)Nc2cccnc2)cc1	21*	9	-20	0	-6	4	0
C[C@@H]1CN([C@@H](C)CO)C(=O)c2cccc(NS(=O)(=O)c3cccs3)c2O[C@@H]1CN(C)Cc1ccc(Cl)c(Cl)c1	.	.	.	.	46[16.7 µM]	.	.
O=C(Cc1ccsc1)N1CCc2c([nH]c3ccccc23)C1c1ccccn1 (configuration not stated)	16*	4	8	0	3	-1	0
Cc1[nH]nc(NCCO)c1[N+](=O)[O-]	.	1	12	0	-2	69*	-1
Cc1cc(-c2ccccc2)cc(=O)[nH]1	19*	3	5	0	-2	12	0
COc1ccc(NC(=O)C(=S)N2CCCC2)cc1	16*	10	-33	0	-12	1	0
Cn1cnc([N+](=O)[O-])c1S(=O)(=O)c1ccc(Cl)cc1	13*	0	-10	-1	25	1	0
C[C@@H]1CN([C@H](C)CO)C(=O)c2cccc(NC(=O)Nc3ccc4c(c3)OCO4)c2O[C@H]1CN(C)Cc1ccc(-c2ccccc2)cc1	.	.	.	.	17[16.7 µM]	.	.
O=C(OCc1cc(=O)oc2cc(O)ccc12)c1cc(S(=O)(=O)N2CCOCC2)ccc1F	34*	26	-58	0	2	55*	1
O=C1COc2ccc(C(=O)COC(=O)c3cc(S(=O)(=O)N4CCOCC4)ccc3F)cc2N1	55*	2	0	0	19	34*	0
Cc1ccc(C(=O)C(C)N(C(=O)c2ccc(Cl)cc2Cl)N2C(=O)CCCC2=O)cc1 (configuration not stated)	4	5	10	0	-9	.	.
C[C@@H]1CN([C@@H](C)CO)C(=O)c2c(c3ccccc3n2C)-c2ccccc2CO[C@H]1CN(C)C(=O)c1ccncc1	.	.	.	.	1[16.7 µM]	.	.
Cc1nnc(NC(=O)C(C)Sc2nnc(CCNC(=O)c3ccccc3F)n2C)s1 (configuration not stated)	13*	7	-7	0	-5	5	0
SMILES	GalR3 antagonist	Gli-Sufu antag	NR2F2 inh	aDG glyco act	Env fusion inh	GalR3 antag conf	CNG parental
CN1C(=O)c2cc(NC(=O)c3ccc(F)cc3)ccc2OC[C@H]2O[C@@H](CC(=O)N3CCOCC3)CC[C@@H]21	.	.	.	.	-4[16.7 µM]	.	.
COc1cc2c(cc1OC)C(c1ccc3c(c1)OCO3)C1=C(CC(C)(C)CC1=O)N2 (configuration not stated)	13*	-9	0	0	.	29*	1
CCOC(=O)Nc1cccc(NC(=O)c2ccccc2F)c1	19*	-6	20	0	7	-3	0
O=P(CCCCCCCCCP(=O)(c1ccccc1)c1ccccc1)(c1ccccc1)c1ccccc1	-5	17	22	1	-232	.	.
Cc1ccc(CC#N)c(-c2c(CC#N)ccc(C)c2C)c1C	-3	.	-7	0	40	.	.
Cc1nnc(NC(=O)CSc2ncnc3c2cnn3-c2ccccc2C)s1	2	1	10	0	.	.	.
O=C(NCC(F)(F)F)c1ccc2sc([C@@H]3O[C@H](CO)[C@H](O)[C@H](O)[C@H]3O)nc2c1	40*	.	-61	0	-38	0	0
COc1cc(C2Nc3ccc4ncccc4c3C3=C2C(=O)CCC3)cc(OC)c1O (configuration not stated)	13*	-16	-20	0	.	6	0
Cc1ccccc1NC(=O)CNc1ccc(Cl)c(C(F)(F)F)c1	14*	5	6	0	-22	2	0
COc1ccccc1-n1c(-c2cc(-c3ccc(F)cc3)n[nH]2)n[nH]c1=S	14*	1	-12	0	-3	13*	0
CC(C)CC1(C)NC(=O)N(CC(=O)Nc2cccc(S(=O)(=O)N(C)c3ccccc3)c2)C1=O (configuration not stated)	14*	-4	-9	0	4	57*	0
CC[n+]1c(C)sc2c(C)cc(C)cc21	0	2	-11	0	-33	.	.
C[C@@H]1CCCCO[C@@H](CN(C)CC2CCCCC2)[C@H](C)CN([C@@H](C)CO)C(=O)c2cc(NC(=O)c3ccncc3)ccc2O1	.	.	.	.	4[16.7 µM]	.	.
COc1cc(NC(=O)COC(=O)C2CC(O)CN2S(=O)(=O)c2ccc(Cl)cc2)c(C)cc1[N+](=O)[O-] (configuration not stated)	24*	-1	-24	0	-14	47*	0
CC1=CC(C)(C)n2c(O)c(N=NC(N)=S)c3c(C)ccc1c32	14*	-8	-21	0	-152	8	-2
CCO[C@@H]1OC(C(=O)NCc2ccccc2)=C[C@H](C2CC2)[C@H]1CCCO	.	14	21	0	-42	9	0
CCOC(=O)C[N+]1(C)CCN(C(C)=O)CC1	13*	-4	-4	0	2	-3	0
